According to PubChem BioAssay (NCI):
This is part of a sample that, as a whole, favours compounds with a hit. Of some 79,000 tested, about 15% had one in any assay. Unmarked numbers belong to inactive results. Calls of active or inactive are those of the source. Cut-off read from the data, not from the text of the source: active = growth inhibition above about 70%; inactive = the rest.

Experiments:
[1] = NCI Yeast Anticancer Drug Screen. Data for the rad50 strain (AID 155);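 note: 0% = growth of vehicle-only cultures of the same strain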; details: S. cerevisiae rad50 strain growth inhibition, active compounds read high
Procedure, shortened: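 A DNA repair-deficient yeast mutant serves as the test organism; compound-induced growth inhibition is calculated against vehicle-treated cells.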

[2] = NCI Yeast Anticancer Drug Screen. Data for the mec2-1 strain (AID 157); details: S. cerevisiae mec2-1 strain, active compounds read high
Procedure, shortened: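 Cells of the genetically defined mec2-1 yeast strain are incubated with test compound. Inhibition of growth is calculated against vehicle-treated controls.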

[3] = NCI Yeast Anticancer Drug Screen. Data for the sgs1 mgt1 strain (AID 161);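 note: 0% = growth of cultures given vehicle only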; details: S. cerevisiae sgs1 mgt1 strain, active compounds read high
Procedure, shortened: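 Test agents were incubated with a DNA-repair-mutant yeast strain. Growth was then read and compared against vehicle-treated controls.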

[4] = NCI Yeast Anticancer Drug Screen. Data for the cln2 rad14 strain (AID 165);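 note: 0% = growth equal to vehicle treated cultures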; details: S. cerevisiae cln2 rad14 strain, active compounds read high
Procedure, shortened: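 The screen exposed genetically defined yeast (cln2 rad14) to test compounds and scored growth inhibition relative to vehicle-treated controls.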

[5] = NCI Yeast Anticancer Drug Screen. Data for the bub3 strain (AID 167); details: S. cerevisiae bub3 mutant strain, active compounds read high
Procedure, shortened: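 Inhibition values come from growth of compound-treated mutant yeast normalised to vehicle-treated controls.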

[6] = NCI Yeast Anticancer Drug Screen. Data for the mlh1 rad18 strain (AID 175); details: S. cerevisiae mlh1 rad18 strain growth inhibition, active compounds read high
Procedure, shortened: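 Compound-treated yeast growth, normalised to vehicle controls. Strain bears defined DNA repair mutations.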

[7] = at 5.0 µM (retest, dose inferred, filed as 0.5)
[8] = at 50.0 µM (retest, dose inferred, filed as 5.0)

Structure (SMILES) | growth inhibition [1, 7] | growth inhibition [1, 8] | growth inhibition ([1]; at 50.0 µM) | growth inhibition [2, 7] | growth inhibition [2, 8] | growth inhibition ([2]; at 50.0 µM) | growth inhibition [3, 7] | growth inhibition [3, 8] | growth inhibition ([3]; at 50.0 µM) | growth inhibition [4, 7] | growth inhibition [4, 8] | growth inhibition ([4]; at 50.0 µM) | growth inhibition [5, 7] | growth inhibition [5, 8] | growth inhibition ([5]; at 50.0 µM) | growth inhibition [6, 7] | growth inhibition [6, 8] | growth inhibition ([6]; at 50.0 µM)
CCOC(=O)C(NC(C)=O)[CH](c1ccccc1)[Sn]([c]1ccccc1)([c]1ccccc1)[c]1ccccc1 (stereo not given) | 3% | 92% (active) | 94.4% (active) | -7% | 96% (active) | 97.5% (active) | -10% | 95% (active) | 99.1% (active) | -19% | 92% (active) | 94% (active) | -13% | 96% (active) | 96.2% (active) | 2% | 95% (active) | 96.7% (active)
O=C(Nc1ccc(F)cc1)N1CCCCC1 | 41% | 43% | 8.15% | 36% | 29% | 47% | 40% | 42% | 36.9% | 29% | 31% | 9.25% | 41% | 70% (active) | 17.3% | 43% | 39% | 33.1%
CCCCCCCCN1C(=O)c2ccccc2S1(=O)=O | -2% | 95% (active) | 22.9% | -4% | 96% (active) | 32.1% | -2% | 94% (active) | 73.8% (active) | -17% | 95% (active) | -27.6% | 25% | 96% (active) | 89.2% (active) | -2% | 95% (active) | 76.2% (active)
C[C@]12C[C@@H](c3ccccc3)Nc3ccccc3N1C(c1ccccc1)=NO2 | -4% | 68% | 61% | 10% | 74% (active) | 74.8% (active) | -13% | 70% (active) | 81% (active) | 5% | 55% | 37.2% | -7% | 81% (active) | 62% | -19% | 75% (active) | 73.5% (active)
NCCNCCNCc1c2ccccc2c(CNCCNCCN)c2ccccc12 | 13% | 13% | 36.2% | -3% | -3% | 90.9% (active) | 0% | 0% | 90.9% (active) | 5% | 5% | 89.7% (active) | 7% | 7% | 43.8% | 17% | 17% | 90.8% (active)
Cc1ccc(Nc2nc3c(s2)C(=O)c2ccccc2C3=O)cc1 | 37% | 97% (active) | 98.2% (active) | 61% | 98% (active) | 98.8% (active) | 34% | 98% (active) | 98.7% (active) | 3% | 96% (active) | 97.8% (active) | 91% (active) | 97% (active) | 98.7% (active) | 61% | 97% (active) | 97.7% (active)
CC(=O)NC1=C(Nc2ccc(-c3ccc(NC4=C(NC(C)=O)C(=O)c5ccccc5C4=O)cc3)cc2)C(=O)c2ccccc2C1=O | 99% (active) | 98% (active) | 99.2% (active) | 100% (active) | 99% (active) | 99.5% (active) | 100% (active) | 99% (active) | 99.5% (active) | 99% (active) | 98% (active) | 99.1% (active) | 99% (active) | 99% (active) | 98.7% (active) | 99% (active) | 99% (active) | 99.3% (active)
S=C(CSc1ccccc1)Nc1cccc2ccccc12 | 15% | 82% (active) | 77% (active) | -12% | 51% | 28.4% | -4% | 67% | 31.3% | -11% | 72% (active) | 58.5% | 4% | 81% (active) | 81.7% (active) | 1% | 81% (active) | 79.5% (active)
CC(=O)Nc1ccc(-c2nnc(SCC(=O)Nc3ccc(Cl)cc3Cl)o2)cc1 | 1% | 30% | 89.4% (active) | -4% | 10% | 97.4% (active) | 2% | 8% | 94.9% (active) | 8% | 29% | 86.4% (active) | -3% | 22% | 97.7% (active) | 7% | 28% | 94.7% (active)
Clc1ccc(Cc2nc3ccccc3s2)c(Cl)c1 | 39% | 98% (active) | 90.8% (active) | 36% | 99% (active) | 93.3% (active) | 43% | 99% (active) | 94.1% (active) | 34% | 89% (active) | 91.5% (active) | 43% | 98% (active) | 92.5% (active) | 57% | 99% (active) | 92.5% (active)
